# Results published in paper PMC4336329 (PLoS ONE, 2015).
# In all, about 310,000 compounds went through this assay and about 14,000 (4.5%) showed an effect of 50% or more. The effect is printed as a negative number. The sample as a whole holds a higher share of strong results than the screen did.
# Molecular target: human ether-à-go-go-related gene (hERG) potassium channel (human, UniProt Q12809)
# Experiment: primary screen, population patch clamp on CHO cells stably expressing hERG; higher = less effect of the substance
# 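Further: peak tail current of the secondary pulse compared with the same well before compound.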
# Chain of human ether-à-go-go-related gene (hERG) potassium channel (Q12809 whole entry, looked up): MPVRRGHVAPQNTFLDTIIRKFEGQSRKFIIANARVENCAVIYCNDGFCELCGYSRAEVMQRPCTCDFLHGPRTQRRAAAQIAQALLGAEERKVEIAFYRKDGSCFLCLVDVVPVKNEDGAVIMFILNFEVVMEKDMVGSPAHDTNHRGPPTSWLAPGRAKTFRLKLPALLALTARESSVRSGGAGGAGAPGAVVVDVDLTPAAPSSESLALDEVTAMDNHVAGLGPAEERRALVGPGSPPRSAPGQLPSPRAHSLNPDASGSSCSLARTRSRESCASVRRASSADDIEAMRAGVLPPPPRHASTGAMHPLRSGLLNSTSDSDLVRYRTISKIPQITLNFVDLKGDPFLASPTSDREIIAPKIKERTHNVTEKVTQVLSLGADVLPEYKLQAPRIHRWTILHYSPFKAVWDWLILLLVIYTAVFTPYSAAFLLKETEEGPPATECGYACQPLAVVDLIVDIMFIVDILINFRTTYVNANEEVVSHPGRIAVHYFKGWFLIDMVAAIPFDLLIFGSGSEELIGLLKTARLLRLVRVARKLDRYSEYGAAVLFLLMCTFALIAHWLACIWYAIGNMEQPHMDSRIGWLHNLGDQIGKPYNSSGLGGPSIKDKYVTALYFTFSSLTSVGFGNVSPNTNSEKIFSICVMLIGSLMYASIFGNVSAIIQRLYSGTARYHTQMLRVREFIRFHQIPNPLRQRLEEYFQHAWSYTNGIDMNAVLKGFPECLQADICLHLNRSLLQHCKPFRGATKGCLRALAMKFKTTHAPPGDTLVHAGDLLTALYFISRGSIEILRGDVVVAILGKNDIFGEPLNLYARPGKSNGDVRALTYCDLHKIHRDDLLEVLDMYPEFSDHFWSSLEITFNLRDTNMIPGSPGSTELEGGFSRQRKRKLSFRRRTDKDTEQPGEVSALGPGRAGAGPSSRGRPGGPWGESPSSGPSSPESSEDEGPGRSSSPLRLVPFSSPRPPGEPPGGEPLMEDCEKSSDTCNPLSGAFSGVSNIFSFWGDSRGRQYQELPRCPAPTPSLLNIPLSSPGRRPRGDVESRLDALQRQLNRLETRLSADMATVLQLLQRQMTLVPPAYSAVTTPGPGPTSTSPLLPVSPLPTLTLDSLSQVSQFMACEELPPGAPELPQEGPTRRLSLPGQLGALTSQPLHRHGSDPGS
row,Structure (SMILES),"hERG current change (%, negative = inhibition) at 10uM [%]"
1,Cn1c(O)c(C=NCCN2CCN(C(=O)c3ccccc3)CC2)c(=O)n(C)c1=O,-16.6
2,CCSc1nnc(COc2ccccc2)n1CC,6.43
3,CCc1ccc(NC(=O)Nc2cc(C(=O)NCC3CCCO3)ccc2N2CC3CC(C2)c2cccc(=O)n2C3)cc1 (stereo not shown),-17.6
4,CCN1C(=NCc2cccc(Cl)c2)N[C@@H](c2cccc(F)c2)C(C(=O)OC)=C1C,-41.4
5,CCN(CC)CCCNC(=O)c1cc(Cl)c(NC(=O)C2=C(C)OCCS2)cc1OC,-61.5
6,COc1ccc(C(=O)N(C)Cc2ccccn2)cc1OC1CCN(C(C)C)CC1,9.45
7,COc1ccc(NC(=O)C2CCCN(c3ncccn3)C2)cc1 (stereo not shown),3.4
8,Cc1ccc(N(CC(=O)N2CCN(c3ccc(F)cc3)CC2)S(=O)(=O)c2c(C)noc2C)cc1,-39.5
9,Cc1ccc(S(=O)(=O)CCC(=O)NCc2ccc(Cl)cc2)cc1,-3.96
10,COc1cc(/C=N/NC(=O)c2ccc(Cn3cc([N+](=O)[O-])cn3)o2)cc(Br)c1O,-77.5
11,COc1ccc(NS(=O)(=O)c2cccc(C(=O)NCc3ccccc3CN3CCCC3)c2)cc1,-64.4
12,CCCCCOc1ccc(NC(=O)C(=O)NCCCn2ccnc2)cc1,2
13,CCn1c(-c2cccnc2)n[nH]c1=S,0.542
14,CCOC(=O)C1(Cc2ccccc2)CCN(Cc2cnn(C(C)C)c2)CC1,-28.7
15,CN(NC(=O)C(C)(C)C)c1nc(-c2ccccc2)nnc1C(F)(F)F,-4.05
16,Cc1ccccc1-n1c(-c2csc(C)c2C)n[nH]c1=S,17.6
17,CC1=CN2C(=NC(=O)CC2(C)C(=O)N(CC(=O)NC2CCCC2)Cc2ccccc2)C=C1 (stereo not shown),9.32
18,OC(COCc1cccs1)CN1CCN(c2ccccc2Cl)CC1 (stereo not shown),-71
19,COc1cccc(C(=O)N2CCN(Cc3cc(Br)ccc3OC)CC2)c1.O=C(O)C(=O)O,-51.8
20,CCOC(=O)C1(Cc2ccccc2)CCN(Cc2cnn(CC)c2)CC1,-21.2
21,CC(=O)N1CCN(c2ccccc2NC(=O)c2cccc3c(Cl)cccc23)CC1,-19.2
22,Cc1ccc2nc3c(cc(C#N)c(=O)n3-c3nccs3)c(=O)n2c1,2.51
